FUS suppressor: FUS proteinopathy suppression in yeast; S. cerevisiae FUS-expressing, growth rescue, OD600, 24 h; Potency, µM (top dose mostly 76.6 µM), hits mostly activators; 390,000 tested, 0.24% active;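 also: plate controls were DMSO vehicle for no effect and reference control for full effect; nearly all actives have a fitted effect of over 55% in size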
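Steps: raffinose overnight preculture; dilution to OD 0.005 in 2% galactose minimal medium; compound addition (concentration series); 24hr at 30C, 99% humidity; absorbance read at 600 nm.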
Abeta rescue: restores growth of yeast expressing A-beta42 peptide. yeast expressing A-beta42, growth rescue, OD600, 48 h; response scale: 0% DMSO, 100% iron-clioquinol control. Potency, µM (series often up to 46.1 µM), hits mostly activators. 410,000 tested, 0.063% active; also: nearly all actives have a fitted effect of over 55% in size
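Yeast growth medium received pinned compounds, then yeast cells expressing toxic A-beta were added; plates incubated at 30 C for 48 hr. Growth read as absorbance at 600 nm, normalized to DMSO and equimolar FeCl3 plus clioquinol controls.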
TDP-43 yeast inh: inhibitors of TDP-43 toxicity in yeast | 410,000 tested, 1.8% active | Potency, µM (series often up to 46.1 µM), for inactives: at the highest dose growth rescue (activation), hits mostly activators | TDP-43 expressing yeast growth rescue, BacTiter-Glo, 24 h; also: % of control where 0% means no effect; nearly all actives have a fitted effect of over 50% in size
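In this qHTS, compounds that restore growth of yeast expressing TDP-43 appear as activators. Cells (OD600=0.02, galactose medium, raffinose-pregrown) are incubated with compound 24 hr at 30 deg C and growth is quantified by BacTiter-Glo.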
aSyn yeast inh: alpha-synuclein toxicity inhibition in yeast; Yeast expressing alpha-synuclein, growth rescue, BacTiter-Glo, 24 h; AID 652106; Potency, µM (series often up to 46.1 µM), for the others: at the highest dose growth rescue (activation), most hits filed as activators; 370,000 tested, 0.14% active; also: % of control where 0% means no effect; nearly all actives have a fitted effect of over 65% in size
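Readout is rescue of growth in alpha-synuclein-expressing yeast, so inhibitors of toxicity appear as activators. Growth after 24 hr at 30 deg C in galactose medium is quantified by luminescence.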
An asterisk follows results filed as active; i = inactive; u = inconclusive; x = no result shown. This is a sample that favours compounds with a hit; in the whole collection about 2.1% have one here. Calls follow the shape of the dose curve; as a rule, active = well fitted curve in the direction sought with a large enough effect; inconclusive = small, poorly fitted or top-dose-only effect, or another doubt; inactive = no such curve, though single readings can be large; an effect the other way counts as inactive or inconclusive. Potency is read from the fitted curve at half-maximal effect.

SMILES | FUS suppressor | Abeta rescue | TDP-43 yeast inh | aSyn yeast inh
CN(c1ccc(/C=C/c2ccccc2)cc1)P1(=O)NCCCO1 (centres undefined) | x | x | x | 0%
O=C(CSc1c2c(nc3cc(Cl)ccc13)CCCC2)N1CCN(c2ccccc2F)CC1 | i | i | 35µM* | x
COc1ccc(-c2nc(CNS(=O)(=O)c3cccc(F)c3)cs2)cc1 | i | i | 13µM* | x
Cc1ccc(Cl)cc1NC(=O)CCCn1c(=O)c2cccn2c2ccccc21 | i | i | 0% | x
COc1cccc(NC(=O)c2ccc3nc(Cc4ccccc4)oc3c2)c1 | i | i | 0% | x
O=C(NCc1ccco1)c1ccc(N2CCCCC2)c([N+](=O)[O-])c1 | i | i | u | 6%
COc1cc(NC(=O)C2CC(c3c(F)cccc3Cl)=NO2)cc(OC)c1OC (centres undefined) | i | i | 22% | -13%
OC(c1cccc(Cl)c1)c1nc(-c2cccc3cccnc23)cs1 (centres undefined) | i | u | u | 18µM*
COc1ccc(C(=O)NCCc2csc(-c3ccc(Cl)cc3)n2)c(OC)c1 | u | i | 20µM* | x
Cc1ccc(OCC(=O)Nc2ccc(C)c(S(=O)(=O)N3CCCCC3)c2)c([N+](=O)[O-])n1 | i | i | 14µM* | 1%
CC(C)(C)C(c1nc2ccccc2[nH]1)n1c(-c2cccc(S(C)(=O)=O)c2)nc2ccccc21 (centres undefined) | i | i | 8% | 3%
Cc1ccc(-n2ncc(C(=O)N3CCC(c4ccccc4)C3)c2C2CCN(C(=O)OC(C)(C)C)CC2)cc1 (centres undefined) | i | i | u | x
Cc1cc(Cl)ccc1NNC(=O)CCc1ccccc1 | i | i | 13µM* | 10%
O=C(COC(=O)/C=C/c1ccc(C(F)(F)F)cc1)NC1CCCC1 | i | i | 10µM* | 11%
N/C(=N\OC(=O)CCCOc1ccc(Cl)cc1Cl)c1ccccn1 | i | i | 14µM* | 2%
CCOc1ccccc1NC(=O)C(OC(=O)C1CC1)c1ccccc1 (centres undefined) | i | u | -8% | -8%
Cc1ccc(NC(=O)Cc2cccs2)cc1Cl | i | i | 20µM* | 2%
N/C(=N\OC(=O)CCCOc1ccccc1)c1ccncc1 | i | i | -3% | 9%
CN(C(=O)COC(=O)c1ccccc1Nc1ccccc1)c1c(N)n(Cc2ccccc2)c(=O)[nH]c1=O | 35µM* | i | -22% | -5%
N#C/C(=C\c1ccccc1)C(=O)NC1CC1 | i | u | u | 9%
Cn1nc(C(F)(F)F)c(C(=O)Nc2ccc(C(F)(F)F)cc2)c1Cl | i | i | 20µM* | -4%
O=C(CSc1c2c(nc3ccc(Cl)cc13)CCCC2)N1CCCCC1 | i | i | 16µM* | x
CC1(C(=O)Nc2ccc3c(c2)OCCO3)CN(S(C)(=O)=O)CC(=O)N1Cc1cccc(C(F)(F)F)c1 (centres undefined) | i | i | 22µM* | 13%
O=C(Cc1cccs1)Nc1ccc(F)c(F)c1 | i | i | u | 13%
S=c1[nH]nc(-c2ccncc2)n1/N=C/c1cccc(Cl)c1 | i | i | 7% | -7%
SMILES | FUS suppressor | Abeta rescue | TDP-43 yeast inh | aSyn yeast inh
O=C1NC[C@H](CCCCN2CCN(CCc3ccc(O)cc3)C(=O)C2=O)N(CCC2CCCCC2)C1=O | i | i | 11% | 1%
CCCCN(C)C(=O)CSc1c2c(nc3ccc(Cl)cc13)CCCC2 | i | i | 0% | x
COc1cccc(C(O)c2nc(-c3cc4ccccc4o3)cs2)c1 (centres undefined) | i | i | 20µM* | u
Cc1c(CNC(C)CCc2ccccc2)c(C(=O)O)c(C)n1Cc1ccc(F)cc1Cl (centres undefined) | i | i | 9% | x
Cc1ccc(S(=O)(=O)N2CCN(c3ncnc4sccc34)CC2)cc1C | i | i | 11µM* | 7%
COc1ccc(N(C)C(=O)NCc2noc3ccc(C)cc23)c(OC)c1 | i | i | 9% | x
COc1ccc(NC(=O)c2cc(-c3ccc(F)cc3OC(C)C)n[nH]2)c(OC)c1 | i | i | 25µM* | -19%
CCC(CC)C(=O)Nc1nnc(SCc2cc(=O)c3ccccc3[nH]2)s1 | i | i | 7% | x
COc1cccc(CNC(=O)CN2C(=O)COc3ccc(S(=O)(=O)Nc4ccccc4)cc32)c1 | u | i | -1% | x
COc1ccc(-c2nnc(SCc3ccccc3F)o2)cc1 | i | i | 11µM* | 5%
Cc1ccc(C(=O)N2CCN(S(=O)(=O)c3ccccc3[N+](=O)[O-])CC2)o1 | i | i | 6% | -1%
O=c1oc2ccccc2c2[nH]ccc12 | i | i | -19% | 7%
Cc1ccc(C(C)NC(=O)CSc2ccc(S(=O)(=O)N3CCOCC3)cn2)cc1C (centres undefined) | x | i | -25% | -1%
CC(=O)c1cnc2nc(SCc3ccc(Cl)cc3)nn2c1C | i | i | 14µM* | 12%
COc1ccccc1CNC(=O)C1CCCN(C(=O)c2cnn(-c3ccc(F)cc3)c2-n2cccc2)C1 (centres undefined) | i | i | 0% | 4%
Cc1ccc(CN(C)C(=O)c2c(C)nn(-c3ccccc3)c2C)cc1 | i | i | -22% | -1%
O=S(=O)(c1ccc(F)cc1)c1snnc1-c1ccccc1 | i | i | 14µM* | -6%
COc1ccc(OC)c(C(c2nnnn2C2CCCC2)N2CCN(c3ccccc3F)CC2)c1 (centres undefined) | i | i | 32µM* | 8%
COC(=O)c1sc2nc3c(cc2c1N)C(=O)CC(C)(C)C3 | i | i | -21% | 1%
Cc1ccc(Sc2ccc(NC(=O)CCl)cc2)c(C)c1 | i | u | 11µM* | 16%
Cn1cccc1CNC(=O)Nc1ccccc1 | 22µM* | i | -13% | 0%
CCN1CCN(C(=O)c2cc(=O)c3cc(C)ccc3o2)CC1 | i | i | -19% | -22%
O=C(Cn1c(SCc2ccccc2F)nc2ccncc21)Nc1ccccc1C(F)(F)F | i | i | 19% | x
COC1=Cc2c(ccc3ccc(=O)oc23)OC1(C)C | i | i | 13µM* | x

Screens deposited in PubChem by National Center for Advancing Translational Sciences (NCATS).
